Experimental data published in PubChem BioAssay (Tox21).
Results filed as inconclusive are left out. Active and inactive are the calls of the source. Calls come from the whole dose curve; as a rule, active = well fitted curve in the direction sought with a large enough effect in the repeat runs; inconclusive = weak or mixed curves; inactive = no such curve, though single readings can be large; an effect the other way counts as inactive or inconclusive.

Columns and labels:
[1] = A CellTox Green Cytotoxicity Assay to monitor cytotoxicity in HepG2 cells - 16 hour (AID 1224876); note: nearly all actives have a fitted effect of over 45% in size; note: potency is the fitted concentration of half-maximal effect
Summary of the method: (§1)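 Read-out is fluorescence of a cyanine dye excluded from live cells that stains DNA of dead HepG2 cells, with signal proportional to cytotoxicity. Plates were read at 0, 8, 16, 24, 32 and 40 h after compound addition.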

[2] = qHTS RealTime-Glo MT Cell Viability Assay in HepG2 cells - 32 hour (AID 1224877); note: nearly all actives have a fitted effect of over 55% in size; note: potency is the fitted concentration of half-maximal effect
Summary of the method: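 Tox21 10K library screened in qHTS format on HepG2 cells carrying RealTime-Glo reagents. Compounds were added after a 5 h preincubation, and the luminescent signal from continuous culture was measured repeatedly during 40 h treatment.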

[3] = A CellTox Green Cytotoxicity Assay to monitor cytotoxicity in HepG2 cells - 24 hour (AID 1224878); note: nearly all actives have a fitted effect of over 45% in size; note: potency is the fitted concentration of half-maximal effect
Summary of the method: as §1

[4] = qHTS RealTime-Glo MT Cell Viability Assay in HEK293 cells - 0 hour (AID 1224880); note: top concentration of the series differs between compounds; nearly all actives have a fitted effect of over 45% in size
Summary of the method: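 Cells were seeded together with NanoLuc luciferase and a prosubstrate that viable cells reduce to a luciferase substrate. After a 5 h incubation at 37 C/5% CO2, compounds were added and luminescence was measured repeatedly during 40 h of treatment.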

[5] = A CellTox Green Cytotoxicity Assay to monitor cytotoxicity in HEK293 cells - 32 hour (AID 1224881); note: nearly all actives have a fitted effect of over 40% in size; note: potency is the fitted concentration of half-maximal effect
Summary of the method: (§2)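 Nonlytic real-time cytotoxicity: HEK293 + CellTox Green reagent plated, 5 h preincubation, pintool compound addition (23 nL in DMSO), 37 C for 40 h, fluorescence measured at successive time points.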

[6] = A CellTox Green Cytotoxicity Assay to monitor cytotoxicity in HepG2 cells - 0 hour (AID 1224882); note: nearly all actives have a fitted effect of over 35% in size
Summary of the method: as §1

[7] = A CellTox Green Cytotoxicity Assay to monitor cytotoxicity in HepG2 cells - 32 hour (AID 1224883); note: nearly all actives have a fitted effect of over 50% in size; note: potency is the fitted concentration of half-maximal effect
Summary of the method: as §1

[8] = A CellTox Green Cytotoxicity Assay to monitor cytotoxicity in HEK293 cells - 8 hour (AID 1224884); note: nearly all actives have a fitted effect of over 35% in size; note: potency is the fitted concentration of half-maximal effect
Summary of the method: as §2

[9] = A CellTox Green Cytotoxicity Assay to monitor cytotoxicity in HEK293 cells - 24 hour (AID 1224875); note: nearly all actives have a fitted effect of over 45% in size; note: potency is the fitted concentration of half-maximal effect
Summary of the method: as §2

[10] = A CellTox Green Cytotoxicity Assay to monitor cytotoxicity in HepG2 cells - 40 hour (AID 1224879); note: nearly all actives have a fitted effect of over 40% in size; note: potency is the fitted concentration of half-maximal effect
Summary of the method: as §1

Measured: Potency

NCc1ccco1
not listed: [8] | [9] | [10]
inactive: all other assays above

CCCCCCCCCCCCN1CCCC1=O
inactive: [4] | [6]

CCCCCCCC1CCC(=O)O1 (stereo not given)
inactive: [4]

O=C1C=CC(=O)N1c1cccc(N2C(=O)C=CC2=O)c1
active: [1] 13.8 µM | [2] 15.5 µM | [3] 12.3 µM | [7] 11 µM
inactive: [4] | [6] | [8]

Cc1ccc(C2OC[C@@H]3OC(c4ccc(C)cc4)O[C@H]([C@H](O)CO)[C@@H]3O2)cc1 (stereo not given in full)
inactive: [2] | [3] | [6] | [7] | [8]

CCOc1ccc([N+](=O)[O-])cc1
inactive: [2] | [4] | [6]
active: [9] 44.3 µM | [5] 44.3 µM

Cc1c(Cl)c(=O)oc2cc(O)ccc12
not listed: [1] | [4] | [10]
inactive: all other assays above

COc1cc([C@@H]2c3cc4c(cc3[C@@H](O[C@@H]3O[C@@H]5CO[C@@H](C)O[C@H]5[C@H](O)[C@H]3O)[C@H]3COC(=O)[C@H]23)OCO4)cc(OC)c1O
inactive: [9] | [4] | [5] | [6] | [8]
active: [3] 48.4 µM | [7] 48.4 µM

ClC(c1ccccc1)(c1ccccc1)c1ccccc1
not listed: [1] | [10]
inactive: all other assays above

O=C(CCCCCCCCc1cccnc1)N1CCC(C=C(c2ccccc2)c2ccccc2)CC1
not listed: [1] | [2] | [10]
inactive: all other assays above

CCCCCCCCCCCCCCCCCCNC(=O)OC1CCN(C(=O)OC[C@H](COC(=O)N(Cc2cccc[n+]2CC)C(=O)c2ccccc2OC)OC)CC1
active: [8] 26.8 µM
inactive: [4] | [6]

Nc1cc([N+](=O)[O-])cc(Cl)c1O
not listed: [1] | [10]
inactive: all other assays above

CCCC(=O)c1cc(O)c(O)cc1O
inactive: [9] | [2] | [4] | [5] | [8]

CC(O)(c1ccc(Cl)cc1)c1ccc(Cl)cc1
inactive: [4] | [6]
active: [9] 49 µM | [3] 49 µM | [10] 49 µM | [5] 49 µM | [7] 49 µM

CCCCCCCCOC(=O)c1cc(O)c(O)c(O)c1
active: [2] 19.5 µM | [3] 43.6 µM | [10] 24.5 µM | [7] 43.6 µM
inactive: [4] | [6] | [8]

O=C1Cc2ccccc2C1
inactive: [4]

CC(=O)N(C)C
inactive: [4]

CC(C)=CCC[C@H](C)CC=O
not listed: [4] | [5] | [9]
inactive: all other assays above

c1ccc2c(c1)-c1ccc3ccc4cccc5cc-2c1c3c45
inactive: [9] | [2] | [6]

CN1CCN(CCCN2c3ccccc3Sc3ccc(Cl)cc32)CC1
active: [1] 23.9 µM | [2] 23.9 µM | [3] 23.9 µM | [7] 23.9 µM
inactive: [6] | [8]

CCCCCCCC/C=C\CCCCCCCC(=O)N(CCO)CCO
inactive: [1] | [2] | [4] | [6] | [8]

O=C(Cl)c1ccc(Cl)cc1Cl
active: [10] 54.9 µM | [7] 54.9 µM
inactive: [4] | [6]

CCOC(=O)[C@H](O)[C@@H](O)C(=O)OCC
not listed: [1] | [10]
inactive: all other assays above

Cc1c[nH]c(=O)[nH]c1=O
inactive: [9] | [2] | [4] | [5] | [6] | [8]

Cn1c(=O)[nH]c2ncn(C)c2c1=O
not listed: [1] | [4] | [10]
inactive: all other assays above

CC(C)(C)c1ccc(OC2CCCCC2O)cc1 (stereo not given)
inactive: [2] | [6]
active: [9] 54.9 µM | [5] 49 µM

CC1=C(/C=C/C(C)=C/C=C/C(C)=C\C(=O)O)C(C)(C)CCC1
inactive: [2] | [6] | [8]
active: [10] 55.1 µM

CCCCCCCCCCCCCCCCC(C(=O)O)C(O)(CC(=O)O)C(=O)O (stereo not given)
inactive: [9] | [2] | [4] | [5] | [6] | [8]

O=S(=O)(c1ccc(OCc2ccccc2)cc1)c1ccccc1O
inactive: [9] | [2] | [4] | [5] | [6] | [8]

C1=CCCC1
inactive: [1] | [2] | [3] | [10] | [6] | [7]
